Records with an inconclusive call do not appear. Unmarked numbers belong to inactive results. Active and inactive are the calls of the source. Calls follow the shape of the full dose curve.
Each compound was assayed against Bile acid receptor (Homo sapiens) (UniProt Q96RI1) (assay: qHTS assay for small molecule antagonists of farnesoid X receptor signaling (AID 588526)). Conditions: HEK293T FXR-UAS-bla, beta-lactamase ratio, antagonist mode; series mostly up to 76.7 µM; activity change, negative = inhibition: at the top concentration.
Sequence of Bile acid receptor (Homo sapiens) (Q96RI1 whole entry, looked up): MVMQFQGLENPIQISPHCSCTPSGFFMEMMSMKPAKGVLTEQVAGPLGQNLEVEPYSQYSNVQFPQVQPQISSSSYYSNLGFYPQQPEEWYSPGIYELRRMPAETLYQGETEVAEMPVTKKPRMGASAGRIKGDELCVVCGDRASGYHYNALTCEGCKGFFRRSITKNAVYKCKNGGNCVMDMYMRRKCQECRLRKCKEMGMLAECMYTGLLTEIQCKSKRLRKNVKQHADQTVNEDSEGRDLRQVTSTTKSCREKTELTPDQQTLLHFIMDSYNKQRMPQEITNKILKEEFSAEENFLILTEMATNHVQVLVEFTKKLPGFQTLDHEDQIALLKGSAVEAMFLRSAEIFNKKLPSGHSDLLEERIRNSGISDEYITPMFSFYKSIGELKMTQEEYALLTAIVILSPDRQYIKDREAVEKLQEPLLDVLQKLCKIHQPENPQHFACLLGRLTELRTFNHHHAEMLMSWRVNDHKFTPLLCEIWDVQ
Description: NIH Chemical Genomics Center [NCGC] U.S. Environmental Protection Agency [EPA] National Institutes of Environmental Health Sciences [NIEHS] National Toxicology Program [NTP] NCGC Assay Overview The farnesoid-X-receptor (FXR), a nuclear hormone receptor is highly expressed in liver, intestine, kidney and adrenal cortex. Natural ligands of FXR are the bile acids (Cholic acid, Chenodeoxy cholic acid etc). It is an important regulator of diverse metabolic pathways, including the bile acid homeostasis, lipid and glucose metabolisms. FXR regulates the expression of target genes by binding either as a monomer or as a heterodimer with RXR (retinoid X receptor). As FXR regulates a large number of target genes involved in bile acid, lipoprotein and glucose metabolisms, it is a potential pharmacological target for bile acid and lipid disorders. Thus screening environmental chemicals on FXR signaling can be used for the studies focused on metabolic syndrome, hepatic and intestinal toxicity etc.
NCGC Assay Protocol Summary Using a beta-lactamase reporter-gene under control of Farnesoid X receptor (FXR) response element, a cell-based assay [GeneBLAzer FXR-UAS-bla assay developed by Invitrogen] was used to measure FXR ligands signaling. GeneBLAzer FXR-UAS-bla HEK293T cells were used with assay medium containing 10% dialyzed FBS. The assay was performed in clear bottom black Greiner 1536-well plates. Guggulsterone were used in the screen as the positive control. Library compounds were measured for their ability to inhibit the reporter gene activity. Compounds were screened in a titration series in 1536-well format. The fluorescence intensity (405 nm excitation, 460/530 nm emission) was measured using an EnVision plate reader. Data was normalized relative to Chenodeoxycholic acid (50 uM, 100%), and DMSO only wells (basal, 0%). Concentration-response titration points for each compound were fitted to the Hill equation yielding concentrations of half-maximal inhibition (IC50) and maximal response (efficacy) values. qHTS protocol for FXR beta-lactamase assay in antagonist mode [Step] [Parameter] [Value] [Description] 1. Reagent; 5 uL; 5000 cells/well 2. Incubation; 37 C for 5-7 hrs 3. Compounds; 23 nL; 0.59 nM to 92 uM 4. Controls (Guggulsterone, FXR antagonist); 23 nL, - One column of dose response, start 200 uM, 1:2 dilutions in duplicates 5. Agonist (Stimulator); 1uL; Chenodeoxycholic acid at 100 uM and 50 uM final concentrations 6. Incubation; 37 C for 16 hrs 7. Detection reagent; 1 uL of CCF4-dye 8. Incubation; RT for 2 hrs 9. Detection; Fluorescence; Envision plate reader
% is scaled to controls: 0 for no effect and ±100 for the full control effect.

**Q.** How did the “activity change, negative = inhibition” value turn out when `c1ccc2cc3c(ccc4ccccc43)cc2c1` was run?
**A.** The value was -20.7%.

**Q.** How did the “activity change, negative = inhibition” value turn out when `c1ccc(B(c2ccccc2)c2ccccc2)cc1` was run?
**A.** The value was -12.1%.

**Q.** Which “activity change, negative = inhibition” value does the source give for `CN=C(N)NCC1CCOC1` (stereo not given) here?
**A.** Its value is 4.8%.

**Q.** For `OCc1cccc(Oc2ccccc2)c1`, which “activity change, negative = inhibition” value is on record?
**A.** The value was -0.906%.

**Q.** `C=C(C)C(=O)OCCCCCCCCCCCCCCCC` was tested. Which “activity change, negative = inhibition” value did it give?
**A.** The value was 11.6%.

**Q.** Which “activity change, negative = inhibition” value does the source give for `O=C1CCCC/C=C/CCCCCCCCCO1` here?
**A.** The value was 3.47%.

**Q.** How did the “activity change, negative = inhibition” value turn out when `C/C=C/C=C/CCCCCCCO` was run?
**A.** The value was -4.96%.

**Q.** Which “activity change, negative = inhibition” value does the source give for `C[Si]1(C)O[Si](C)(C)O[Si](C)(C)O[Si](C)(C)O1` here?
**A.** The value was -1.65%.

**Q.** Which “activity change, negative = inhibition” value does the source give for `NC(=O)Cc1cccc2ccccc12` here?
**A.** Its value is -9.29%.

**Q.** Which “activity change, negative = inhibition” value does the source give for `CCC/C(=N\OCC)C1=C(O)CC(O)(CC(C)S(=O)(=O)CC)CC1=O` (stereo not given) here?
**A.** Its value is 6.42%.

**Q.** How did the “activity change, negative = inhibition” value turn out when `O=C(O)c1ccc2c(c1)C(=O)OC2=O` was run?
**A.** The value was -9%.

**Q.** For `Cc1ccc(N=Nc2c(O)ccc3ccccc23)c(C)c1`, which “activity change, negative = inhibition” value is on record?
**A.** Its value is -2.97%.

**Q.** With `CCCCCCCCCCCCCCN` as the compound, how does the “activity change, negative = inhibition” value read?
**A.** The value was 7.22%.

**Q.** Which “activity change, negative = inhibition” value does the source give for `CCCCCCc1ccc(N)cc1` here?
**A.** Its value is -4.83%.

**Q.** How did the “activity change, negative = inhibition” value turn out when `CC(COc1ccc(C(C)(C)C)cc1)OS(=O)OCCCl` (stereo not given) was run?
**A.** The value was 1.65%.

**Q.** How did the “activity change, negative = inhibition” value turn out when `O=C(OCCOCCOC(=O)c1ccccc1)c1ccccc1` was run?
**A.** Its value is -6.41%.

**Q.** How did the “activity change, negative = inhibition” value turn out when `CCCCCCCCCCCCCCCCCC(N)=O` was run?
**A.** Its value is -17.4%.

**Q.** Which “activity change, negative = inhibition” value does the source give for `CC(C)C[C@H](NC(=O)OCC1c2ccccc2-c2ccccc21)C(=O)O` here?
**A.** The value was -3.32%.

**Q.** Which “activity change, negative = inhibition” value does the source give for `CC(C)(C)C(O)/C(=C\c1ccc(Cl)cc1)n1cncn1` (stereo not given) here?
**A.** Its value is -10.1%.

**Q.** For `C[Si]1(C)O[Si](C)(C)O[Si](C)(C)O1`, which “activity change, negative = inhibition” value is on record?
**A.** The value was 0.21%.

**Q.** `CCCCCCCCCCCCCCCO` was tested. Which “activity change, negative = inhibition” value did it give?
**A.** The value was -12.9%.

**Q.** How did the “activity change, negative = inhibition” value turn out when `CCCCOCC(C)OCC(C)O` (stereo not given) was run?
**A.** Its value is 1.51%.

**Q.** Which Potency does the source give for `CCCCOC(=O)[C@@H](C)Oc1ccc(Oc2ccc(C(F)(F)F)cn2)cc1` here?
**A.** The Potency was “inactive”.

**Q.** With `CC(C)C(=O)OCC(C)(C)C(O)C(C)C` (stereo not given) as the compound, how does the “activity change, negative = inhibition” value read?
**A.** Its value is -2.71%.

**Q.** How did the “activity change, negative = inhibition” value turn out when `CCOC(=O)[C@H](C)Oc1ccc(Oc2nc3ccc(Cl)cc3o2)cc1` was run?
**A.** The value was -8.86%.

**Q.** Which “activity change, negative = inhibition” value does the source give for `CCCCCCCCCCCCc1ccccc1` here?
**A.** The value was 5.13%.

**Q.** Which “activity change, negative = inhibition” value does the source give for `Cn1c(=O)[nH]c(=O)n(C2CCC(O)CC2)c1=O` (stereo not given) here?
**A.** Its value is 5.93%.

**Q.** How did the “activity change, negative = inhibition” value turn out when `C1=C/CC/C=C/CC/C=C/CC/1` was run?
**A.** Its value is -3.21%.

**Q.** How did the “activity change, negative = inhibition” value turn out when `NCCCCCCCCCCC(=O)O` was run?
**A.** The value was -8.76%.

**Q.** How did the “activity change, negative = inhibition” value turn out when `Cl[Si](Cl)(Cl)c1ccccc1` was run?
**A.** Its value is -1.07%.

**Q.** Which “activity change, negative = inhibition” value does the source give for `CN(C)CCOCCN(C)C` here?
**A.** The value was -2.28%.

**Q.** `O=S(=O)(O)c1cc(S(=O)(=O)O)c2c(N=Nc3ccccc3)c(O)ccc2c1` was tested. Which “activity change, negative = inhibition” value did it give?
**A.** Its value is -4.69%.

**Q.** For `O=C(O)CN(CCCN(CC(=O)O)CC(=O)O)CC(=O)O`, which “activity change, negative = inhibition” value is on record?
**A.** Its value is -1.99%.

**Q.** `COCCOCCOCCOC` was tested. Which “activity change, negative = inhibition” value did it give?
**A.** The value was -2.84%.

**Q.** How did the “activity change, negative = inhibition” value turn out when `c1ccc2cc3ccccc3cc2c1` was run?
**A.** The value was -1.71%.

**Q.** For `CCCCCCCCCCO`, which Potency is on record?
**A.** The Potency was “inactive”.

**Q.** Which “activity change, negative = inhibition” value does the source give for `CC(C)c1cccc(C(C)C)c1` here?
**A.** Its value is -4.51%.

**Q.** For `O=C(O)C(c1ccc(Cl)cc1)c1ccc(Cl)cc1`, which “activity change, negative = inhibition” value is on record?
**A.** The value was -1.93%.

**Q.** With `O=S(c1ccc(Cl)cc1)c1cc(Cl)c(Cl)cc1Cl` (stereo not given) as the compound, how does the “activity change, negative = inhibition” value read?
**A.** The value was -16.5%.

**Q.** For `CCOC(=O)c1ccccc1C`, which “activity change, negative = inhibition” value is on record?
**A.** Its value is -5.91%.

From PubChem BioAssay (NCATS)
